Assay results taken from PubChem BioAssay.
The source made the active and inactive calls.

How the values were obtained:
[1] = target: Albumin (Bos taurus) (UniProt P02769); test: compounds binding labelled BSA control protein – biochemical, small-molecule microarray, Alexa647 label, 635/667 nm fluorescence, artefact control for SMM control protein annotation, profiling panel (AID 1118); conditions: BSA-A647 binding, fluorescence 635 nm, higher = more signal;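 further: score merges 667 nm emission intensity and signal-to-noise per printed compound spot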
Sequence of Albumin (Bos taurus) (P02769 whole entry, looked up): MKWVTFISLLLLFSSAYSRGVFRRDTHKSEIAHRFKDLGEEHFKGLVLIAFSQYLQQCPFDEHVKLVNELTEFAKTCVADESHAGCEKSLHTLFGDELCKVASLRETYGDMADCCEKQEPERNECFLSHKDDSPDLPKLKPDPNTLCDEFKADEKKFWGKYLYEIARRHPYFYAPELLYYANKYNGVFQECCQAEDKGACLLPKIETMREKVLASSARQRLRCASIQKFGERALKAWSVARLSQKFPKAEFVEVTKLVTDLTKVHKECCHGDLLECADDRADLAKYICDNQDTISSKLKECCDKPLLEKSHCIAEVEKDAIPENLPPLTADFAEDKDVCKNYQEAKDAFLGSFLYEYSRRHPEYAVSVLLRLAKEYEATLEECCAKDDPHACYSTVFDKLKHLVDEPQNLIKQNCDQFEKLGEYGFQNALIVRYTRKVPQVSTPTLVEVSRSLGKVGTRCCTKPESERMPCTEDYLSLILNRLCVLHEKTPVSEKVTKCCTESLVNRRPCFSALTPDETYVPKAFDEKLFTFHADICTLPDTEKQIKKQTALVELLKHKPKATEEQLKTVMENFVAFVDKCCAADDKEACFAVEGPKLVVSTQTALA

[2] = probe aXIP binding to arrayed compounds – biochemical, NeuroSMM set, 635/667 nm fluorescence, primary screen (AID 1119); conditions: small-molecule microarray, higher = more signal, called active from +8 up or from −8 down;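 further: probe is the protein aXip251-270 applied at 1 µg/mL to compound-printed slides; binding of probe to printed compounds measured as 667 nm fluorescence plus signal to noise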
[3] = probe aNOTCH3 binding on compound microarray – biochemical, small-molecule microarray, 635/667 nm fluorescence, primary screen (AID 1120); conditions: higher = more signal;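 further: probe is a biotin-tagged antibody raised against NOTCH3 rather than NOTCH3 protein; score merges spot fluorescence near 667 nm with spot signal to noise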
[4] = probe aNOTCH2 binding on compound microarray – biochemical, small-molecule microarray, 635/667 nm fluorescence, primary screen (AID 1121); conditions: higher = more signal;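 further: score merges feature fluorescence read at 667 nm with its signal to noise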
[5] = target: Carbonic anhydrase 2 (Homo sapiens) (UniProt P00918); test: compounds binding carbonic anhydrase 2 – biochemical, small-molecule microarray, Alexa647-labelled CAII, profiling panel (AID 1122); conditions: CAII-A647 binding fluorescence, higher = more signal
[6] = COS7 lysate on small-molecule microarray, probe aHis, 635 nm (AID 1123); conditions: COS7 cell lysate, fluorescence, higher = more signal;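 further: z-score combines 667nm fluorescence intensity with signal-to-noise per printed compound spot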
[7] = probe aLAP1 signal on lysate-treated microarray – cell lysate, small-molecule microarray, COS7 lysate, primary screen (AID 1124); conditions: probe aLAP1, fluorescence, higher = more signal;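 further: lysate comes from COS7 cells expressing LAP1 and is applied at 0.3 µg/mL; score merges spot fluorescence near 667 nm with signal-to-noise over triplicate slides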
[8] = system: Sam68 (KHDRBS1); test: compounds binding KHDRBS1 protein – biochemical, small-molecule microarray, 635 nm fluorescence, primary screen (AID 1125); conditions: higher = more signal;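 further: score merges 667 nm channel intensity with signal to noise over triplicate slides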
[9] = system: Chordin-like protein 2 (CHRDL2); test: compounds binding chordin-like 2 – biochemical, small-molecule microarray, 635 nm fluorescence, primary screen (AID 1126); conditions: fluorescence 635 nm, higher = more signal;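 further: printed compound slides probed with Chrdl2 protein at 4 µg/mL for 1 h at 4 C; score merges 667 nm emission intensity with signal to noise over three replicate slides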
[10] = target: Concanavalin-A (Canavalia ensiformis) (UniProt P02866); test: compounds binding concanavalin A lectin – biochemical, small-molecule microarray, Alexa647 label, 635 nm, artefact control for SMM control protein annotation, primary screen (AID 1127); conditions: ConA-A647 binding fluorescence, higher = more signal;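 further: z combines 667 nm emission intensity with signal-to-noise across three replicate slides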
Sequence of Concanavalin-A (Canavalia ensiformis) (P02866 whole entry, looked up): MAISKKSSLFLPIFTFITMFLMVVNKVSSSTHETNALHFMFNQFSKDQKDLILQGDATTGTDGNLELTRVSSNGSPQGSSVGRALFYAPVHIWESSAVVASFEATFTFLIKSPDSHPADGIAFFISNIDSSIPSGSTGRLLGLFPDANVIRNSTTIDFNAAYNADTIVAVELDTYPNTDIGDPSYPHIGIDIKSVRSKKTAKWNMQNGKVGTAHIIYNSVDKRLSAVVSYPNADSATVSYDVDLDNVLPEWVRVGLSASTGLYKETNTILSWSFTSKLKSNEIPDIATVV

[11] = compounds binding Alexa647 anti-His antibody – biochemical, small-molecule microarray, 635 nm fluorescence, artefact control for SMM control protein annotation, primary screen (AID 1128); conditions: higher = more signal;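 further: score merges feature fluorescence with signal-to-noise for each printed compound spot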
[12] = system: Human papillomavirus type 1a E7 protein (residues 1-88); test: HPV1a E7 small-molecule binders, primary screen, biochemical, small-molecule microarray, residues 1-88, 635 nm (AID 1129); conditions: small-molecule microarray binding, fluorescence 635 nm; higher = more signal
[13] = target: Focal adhesion kinase 1 (Homo sapiens) (UniProt Q05397); test: PTK2 protein binding on printed compound slides – biochemical, small-molecule microarray, 635/667 nm fluorescence, BSA, DTT, primary screen (AID 1130); conditions: 635 nm fluorescence, higher = more signal;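 further: composite of spot emission at 667 nm and signal to noise over triplicate slides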
Sequence of Focal adhesion kinase 1 (Homo sapiens) (Q05397 whole entry, looked up): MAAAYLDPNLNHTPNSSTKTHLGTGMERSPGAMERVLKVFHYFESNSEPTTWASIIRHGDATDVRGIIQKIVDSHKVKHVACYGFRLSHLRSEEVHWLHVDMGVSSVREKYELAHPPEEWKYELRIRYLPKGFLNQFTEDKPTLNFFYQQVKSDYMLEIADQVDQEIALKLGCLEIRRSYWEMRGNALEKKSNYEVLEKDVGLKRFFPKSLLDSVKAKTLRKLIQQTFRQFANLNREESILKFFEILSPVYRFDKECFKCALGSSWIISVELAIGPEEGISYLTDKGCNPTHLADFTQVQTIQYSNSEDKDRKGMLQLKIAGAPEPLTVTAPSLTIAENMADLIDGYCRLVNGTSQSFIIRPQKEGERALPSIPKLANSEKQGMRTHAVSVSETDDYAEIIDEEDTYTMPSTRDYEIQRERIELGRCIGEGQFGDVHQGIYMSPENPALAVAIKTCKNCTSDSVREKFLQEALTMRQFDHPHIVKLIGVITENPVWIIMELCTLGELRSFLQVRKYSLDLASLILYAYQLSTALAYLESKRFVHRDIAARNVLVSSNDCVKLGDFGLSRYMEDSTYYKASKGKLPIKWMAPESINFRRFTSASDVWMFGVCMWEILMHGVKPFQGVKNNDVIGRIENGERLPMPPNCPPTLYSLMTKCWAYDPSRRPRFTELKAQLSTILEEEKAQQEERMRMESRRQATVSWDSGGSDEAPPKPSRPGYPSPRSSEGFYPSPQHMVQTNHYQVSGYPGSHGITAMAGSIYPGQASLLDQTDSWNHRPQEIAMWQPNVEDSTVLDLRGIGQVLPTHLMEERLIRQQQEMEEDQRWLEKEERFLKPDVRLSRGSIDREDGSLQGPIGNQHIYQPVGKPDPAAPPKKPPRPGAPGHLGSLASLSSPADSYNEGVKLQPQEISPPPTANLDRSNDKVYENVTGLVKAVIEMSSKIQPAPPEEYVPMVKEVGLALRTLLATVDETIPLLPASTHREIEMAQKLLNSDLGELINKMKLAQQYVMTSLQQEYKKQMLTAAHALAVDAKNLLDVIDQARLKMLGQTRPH

[14] = system: Fibrinogen (Alexa647-labelled); test: Alexa647-fibrinogen binding to printed small molecules – biochemical, small-molecule microarray, 635/667 nm fluorescence, artefact control for SMM control-protein annotation, profiling panel (AID 1131); conditions: fibrinogen-A647 binding fluorescence, higher = more signal;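 further: z-score merges 667 nm fluorescence with per-spot signal-to-noise over triplicate slides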
[15] = target: Follistatin (Homo sapiens) (UniProt P19883); test: FST protein binding to printed compounds – biochemical, small-molecule microarray, 635/667 nm fluorescence, primary screen (AID 1132); conditions: 635 nm fluorescence, higher = more signal
Sequence of Follistatin (Homo sapiens) (P19883 whole entry, looked up): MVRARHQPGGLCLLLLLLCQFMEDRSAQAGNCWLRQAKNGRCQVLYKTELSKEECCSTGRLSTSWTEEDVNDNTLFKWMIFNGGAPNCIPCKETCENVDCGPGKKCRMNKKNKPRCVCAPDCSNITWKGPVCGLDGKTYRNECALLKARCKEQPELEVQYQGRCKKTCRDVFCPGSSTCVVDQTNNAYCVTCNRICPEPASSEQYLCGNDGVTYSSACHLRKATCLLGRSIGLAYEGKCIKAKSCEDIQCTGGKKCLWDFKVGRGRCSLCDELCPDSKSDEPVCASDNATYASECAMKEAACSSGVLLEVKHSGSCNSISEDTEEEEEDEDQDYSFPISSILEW

[16] = target: Fibroblast growth factor 2 (Homo sapiens) (UniProt P09038); test: basic fibroblast growth factor binding to printed compounds – biochemical, small-molecule microarray, 635/667 nm fluorescence, primary screen (AID 1133); conditions: FGF2, fluorescence 635/667, higher = more signal
Sequence of Fibroblast growth factor 2 (Homo sapiens) (P09038 whole entry, looked up): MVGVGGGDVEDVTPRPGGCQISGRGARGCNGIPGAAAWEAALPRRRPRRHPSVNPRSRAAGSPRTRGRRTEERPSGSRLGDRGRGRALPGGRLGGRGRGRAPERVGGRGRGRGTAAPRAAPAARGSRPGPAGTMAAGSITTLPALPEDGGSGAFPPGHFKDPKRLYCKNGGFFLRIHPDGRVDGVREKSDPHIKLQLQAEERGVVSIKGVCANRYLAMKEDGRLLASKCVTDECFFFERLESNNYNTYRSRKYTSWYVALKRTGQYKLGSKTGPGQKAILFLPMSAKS

[17] = JC-1 mitochondrial potential readout, lung cancer cells – cell-based, A549, JC-1 fluorescence, basal, 24 h, 100 nL, profiling panel (AID 1138); conditions: higher = more signal;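 further: A549 lung adenocarcinoma cells under basal conditions with no added stimulus; test concentration not given here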
[18] = system: Lefty1; test: Lefty1 protein binding to printed compounds – biochemical, small-molecule microarray, 635/667 nm fluorescence, primary screen (AID 1139); conditions: fluorescence 635/667, higher = more signal
[19] = system: wheat germ agglutinin (Triticum aestivum), Alexa647-labelled; test: Alexa647-WGA lectin binding to printed small molecules – biochemical, small-molecule microarray, 635/667 nm fluorescence, artefact control for SMM control-protein annotation, profiling panel (AID 1140); conditions: WGA-A647 binding, 635 nm fluorescence, higher = more signal;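 further: score merges 667 nm feature emission with signal to noise over triplicate slides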
[20] = target: Luciferin 4-monooxygenase (Photinus pyralis) (UniProt P08659); test: inhibition of purified Photinus pyralis luciferase – biochemical, luminescence, purified enzyme, 2006 set, primary screen (AID 1141); conditions: purified firefly luciferase, SteadyGlo luminescence, 30 min; higher = more signal, called active from +8 up or from −8 down;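 further: cell-free assay with purified firefly luciferase at 100 ng per well in PBS; test concentration not given here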
Sequence of Luciferin 4-monooxygenase (Photinus pyralis) (P08659 whole entry, looked up): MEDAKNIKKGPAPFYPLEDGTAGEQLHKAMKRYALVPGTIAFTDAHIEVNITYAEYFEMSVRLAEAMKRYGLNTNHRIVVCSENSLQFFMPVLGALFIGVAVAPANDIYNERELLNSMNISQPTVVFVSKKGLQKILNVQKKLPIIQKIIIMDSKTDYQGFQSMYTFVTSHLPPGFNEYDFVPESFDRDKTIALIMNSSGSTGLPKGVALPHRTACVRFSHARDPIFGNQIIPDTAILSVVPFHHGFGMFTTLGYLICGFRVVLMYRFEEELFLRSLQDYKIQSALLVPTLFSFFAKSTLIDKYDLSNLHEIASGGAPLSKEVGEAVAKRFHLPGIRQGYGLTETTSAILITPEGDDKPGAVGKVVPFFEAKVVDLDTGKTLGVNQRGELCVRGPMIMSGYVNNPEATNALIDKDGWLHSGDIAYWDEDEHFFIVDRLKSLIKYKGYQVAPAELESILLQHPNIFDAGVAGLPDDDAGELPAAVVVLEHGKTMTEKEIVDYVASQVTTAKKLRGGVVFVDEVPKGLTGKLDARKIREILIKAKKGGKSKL

SMILES	composite z-score [1]	composite Z-score [2]	composite z-score [3]	composite z-score [4]	composite z-score [5]	composite z-score [6]	composite z-score [7]	composite z-score [8]	composite z-score [9]	composite z-score [10]	composite z-score [11]	composite z-score [12]	composite z-score [13]	composite z-score [14]	composite z-score [15]	composite z-score [16]	z-score [17]	composite z-score [18]	composite z-score [19]	z-score [20]
[N-]=[N+]=NCc1ccccc1C[C@]1(C(=O)NCC(O)CO)COC(c2ccc(OCCCO)cc2)=N1 (stereo not given in full)	1.03	0.621 (inactive)	0.0566	0.446	0.8	3.3	1.38	1.12	-1.37	0.954	1.41	1.2	1.98	0.0694	0.831	-0.0586	1.18	-0.683	0.964	-0.0644 (inactive)
NC(=O)NCC#Cc1ccc2c(c1)[C@]1(C(=O)N2)[C@H](C(=O)NC[C@H](O)c2ccccc2)[C@H]2C(=O)O[C@H](c3ccccc3)[C@H](c3ccccc3)N2[C@@H]1c1ccccc1OCCO	0.308	0.15 (inactive)	-0.0003	-0.164	0.539	1.54	0.564	0.854	-0.769	0.913	0.441	1.18	0.32	0.946	1.05	0.54	-1.17	0.28	0.25	0.649 (inactive)
C=CC[C@@]1(C(=O)OC)N=C(c2ccc(OCCCO)cc2)O[C@@H]1c1ccccc1CN=[N+]=[N-]	-0.13	-0.169 (inactive)	0.0419	-0.102	0.586	1.48	-0.11	0.38	0.373	0.518	0.78	0.996	0.242	0.0758	1.05	0.0452	0.00108	0.543	-0.0321	0.668 (inactive)
CCCCC(=O)N(Cc1ccccc1F)[C@@H]1CC(C(=O)NCCO)=C[C@H](Oc2c(I)cc(CO)cc2OC)[C@H]1O	-0.823	-0.685 (inactive)	0.201	-0.0128	0.521	1.54	0.44	1.3	1.5	1.19	1.28	1.25	1.38	0.96	1.51	2.04	-1.47	1.58	0.736	1.57 (inactive)
Cn1c2c(c3ccccc31)C(=O)C1NC2C=CC1(C)C(=O)OCc1ccccc1 (stereo not given)	0.445	-0.0597 (inactive)	-0.242	-0.166	0.682	1.77	1.46	1	-2.55	0.909	0.262	0.291	0.0584	0.351	-2.07	-2.05	-0.591	-1.82	0.757	1.15 (inactive)
